# From PubChem BioAssay (Tox21)
# Values without a mark were called inactive. The call rests on the fitted dose curve.
# Assay: qHTS assay to identify small molecule agonists of the estrogen related receptor (ERR) signaling pathway from Tox21 library (AID 1224849); further: nearly all actives have a fitted effect of over 15% in size
# Details: ERR reporter cell line, ONE-Glo luciferase, 18 h; at 92.4 µM (top of the series) unless noted
# Procedure, shortened: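 Reporter cells (ERR, NTP source) treated with Tox21 10K compounds 18 h, 37 C. Readout: ONE-Glo luminescence, 30 min RT.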
# On the % scale 0 is the no-effect control and ±100 the full control effect.
compound,measurement,value
Cc1ccc([N+](=O)[O-])c(C)c1,"activity change, positive = activation",-82.5%
